Experimental data reported in PubChem BioAssay (Tox21).
Values joined by “and” are separate entries in the source; they are usually repeats but may differ in a detail not shown here. Equal values may be shown once. Results filed as inconclusive are left out. A call without a number means that no potency is given here. Active and inactive are the calls of the source. Calls follow the shape of the dose curve; as a rule, active = well fitted activation curve with a large enough effect in the signal ratio in the repeat runs (not every such curve was filed as active); inconclusive = weak or mixed curves, or effect the other way; inactive = flat fitted curve, though single readings scatter; the % refers to the signal ratio.

Target: Estrogen receptor beta (Homo sapiens) (UniProt Q92731)
Experiment: qHTS assay to identify small molecule agonists of the estrogen receptor beta (ER-beta) signaling pathway (AID 1259377)
Conditions: ER-beta-UAS-bla HEK293T, beta-lactamase FRET ratio, 16 h; series mostly up to 92.4 µM
Text: U.S. Tox21 Program National Center for Advancing Translational Sciences [NCATS] NIH Chemical Genomics Center [NCGC] U.S. Environmental Protection Agency [EPA] National Institutes of Environmental Health Sciences [NIEHS] National Toxicology Program [NTP] U.S. Food and Drug Administration [FDA] Tox21 Assay Overview: Estrogen receptor (ER), a nuclear hormone receptor, plays an important role in development, metabolic homeostasis and reproduction. Two subtypes of ER, ER-alpha and ER-beta, have similar expression patterns with some uniqueness in both types. Endocrine disrupting chemicals (EDCs) and their interactions with steroid hormone receptors like ER causes disruption of normal endocrine function. To identify the compounds that activate ER signaling, an ER beta-UAS-bla GripTite cell line (Life technologies, Madison, WI, USA) containing a beta-lactamase reporter gene under the control of an Upstream Activator Sequence (UAS) was used to screen Tox21 10K compound library.
Tox21 Assay Protocol Summary: ER-beta-UAS-bla HEK293T cells were dispensed at 2,000 cells/5 uL of assay medium containing 2% charcoal stripped FBS per well into black wall/clear-bottom 1536-well plates using a Multidrop Combi (ThermoFisher Scientific, Waltham, MA) dispenser. After the assay plates were incubated at a 37C and 5% CO2 for 6 hr, 23 nL of compounds dissolved in DMSO, positive controls or DMSO only was transferred to the assay plate by a Pintool station (Kalypsys, San Diego, CA). The plates were incubated at 37C and 5% CO2 for 16 hr. Then 1 uL of LiveBLAzerTM B/G FRET substrate was added using a BioRAPTR FRD (Flying Reagent Dispenser, Aurora Discovery, San Diego, CA). After the plates were incubated at room temperature for 2 hours, fluorescence intensity was measured by an Envision plate reader (PerkinElmer, Shelton, CT).
Potency is read from the fitted curve at half-maximal effect.

Sequence of Estrogen receptor beta (Homo sapiens) (Q92731 whole entry, looked up): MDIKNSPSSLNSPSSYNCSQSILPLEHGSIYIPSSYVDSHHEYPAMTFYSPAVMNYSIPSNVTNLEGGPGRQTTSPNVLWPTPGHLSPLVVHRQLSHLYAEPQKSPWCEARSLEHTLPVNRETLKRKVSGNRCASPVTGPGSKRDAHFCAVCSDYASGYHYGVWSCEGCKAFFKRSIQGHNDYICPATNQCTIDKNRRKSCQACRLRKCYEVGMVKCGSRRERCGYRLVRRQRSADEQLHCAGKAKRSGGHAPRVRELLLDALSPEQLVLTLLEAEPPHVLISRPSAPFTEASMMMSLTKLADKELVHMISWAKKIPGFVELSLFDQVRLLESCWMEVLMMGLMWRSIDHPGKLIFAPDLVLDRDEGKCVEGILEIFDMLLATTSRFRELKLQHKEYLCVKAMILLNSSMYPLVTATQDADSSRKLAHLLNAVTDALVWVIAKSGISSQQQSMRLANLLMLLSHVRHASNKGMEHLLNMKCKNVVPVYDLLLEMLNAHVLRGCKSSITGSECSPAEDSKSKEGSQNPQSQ

Row | Compound | Potency
1 | COCCOc1cc2cc(C(=O)NC3CCN(C(C)C)CC3)n(CC(=O)Nc3ccc(Cl)cn3)c2cn1 | inactive
2 | CC/C=C\CCCCCO | inactive
3 | C=C(C)C(=O)OCCCCCCCCCC | inactive
4 | CN(C)C(=O)COC(=O)Cc1ccc(OC(=O)c2ccc(N=C(N)N)cc2)cc1 | inactive
5 | Cc1ccc(-c2ccccc2)cc1 | inactive
6 | Cc1nc(-c2ccc(Cl)cc2)oc1COC(C)(C)C(=O)O | inactive
7 | Oc1ccccc1O | 22 µM (active) and 24.3 µM (active)
8 | OC12N=C(c3ccccc3)SC1Cc1cc(Cl)ccc12 (stereo not given) | inactive
9 | O=C(O)Cc1ccccc1Nc1c(Cl)cccc1Cl | inactive
10 | CCCNCCC | inactive
11 | COc1c(C)c2c(c(O)c1C/C=C(\C)CCC(=O)OCCN1CCOCC1)C(=O)OC2 | inactive
12 | CN1CCN2c3ccccc3Cc3ccccc3C2C1 (stereo not given) | inactive
13 | FC(F)(F)c1cccc(Cl)c1 | inactive
14 | CCCC1CCC(=O)CC1 | inactive
15 | CC[N+](CC)(CC)CCOc1ccc(/C=C/c2ccccc2)cc1 | inactive
16 | CCCCC(CC)COC(=O)CCCCC(=O)OCc1ccccc1 (stereo not given) | inactive
17 | C#C[C@]1(OC(C)=O)CC[C@H]2[C@@H]3CCC4=C[C@@H](OC(C)=O)CC[C@@H]4[C@H]3CC[C@@]21C | 335 nM (active)
18 | CCN(CC)c1ccc2c(-c3ccc(S(=O)(=O)O)cc3S(=O)(=O)[O-])c3ccc(=[N+](CC)CC)cc-3oc2c1 | inactive
19 | CCCCN(CCCC)CC(O)c1cc(Cl)cc2c1-c1ccc(Cl)cc1/C2=C/c1ccc(Cl)cc1 (stereo not given) | inactive
20 | CN(C)[C@@H](CCOc1cccc2ccccc12)c1ccccc1 | inactive

Row | Compound | Potency
21 | CCOC(=O)c1ccc(C2CCC(NC[C@H](O)COc3ccc(O)c(NS(C)(=O)=O)c3)CC2)cc1 (stereo not given in full) | inactive
22 | C#C[C@]1(OC(C)=O)CC[C@H]2[C@@H]3CCC4=C/C(=N/O)CC[C@@H]4[C@H]3CC[C@@]21CC | inactive
23 | O=C1CCCCCCCCCCCCCCCO1 | inactive
24 | O=C(O)Cc1ccc2c(c1)C(=O)c1ccccc1CO2 | inactive
25 | O=S(=O)(O)c1ccccc1/C=C/c1ccc(-c2ccc(/C=C/c3ccccc3S(=O)(=O)O)cc2)cc1 | 39100 nM (active)
26 | OC1CCC(C2CCCCC2)CC1 (stereo not given) | inactive
27 | OCCN1CCN(CCCN2c3ccccc3Sc3ccc(C(F)(F)F)cc32)CC1 | inactive
28 | Sc1nc2ccccc2s1 | inactive
29 | CCc1cccc(CC)c1NC(=O)CN(CC(=O)O)CC(=O)O | inactive
30 | OCC(F)(F)F | inactive
31 | CCCC[P+](C)(CCCC)CCCC | inactive
32 | Cc1cc(-c2ccc(N=Nc3cc(S(=O)(=O)O)c4ccccc4c3N)c(C)c2)ccc1N=Nc1cc(S(=O)(=O)O)c2ccccc2c1N | inactive
33 | C=Cc1cccc(C)c1 | inactive
34 | O=C(O)c1cc(O)c2ccccc2c1O | inactive
35 | NC(=O)c1cccc([N+](=O)[O-])c1 | inactive
36 | CC(C)=CCC1=C(O)c2ccccc2C(=O)C1=O | inactive
37 | CC(CCc1ccccc1)NCC(O)c1ccc(O)c(C(N)=O)c1 (stereo not given) | inactive
38 | O=C(/C=C/c1ccccc1)OC/C=C/c1ccccc1 | inactive
39 | CCC(=O)OC(=O)CC | inactive
40 | CC(=O)OCC=C(C)C | inactive
